This is an account of results in PubChem BioAssay (NCATS).

“And” between values parts separate entries of the source, which are not always exact repeats. Equal values may be shown once. Results filed as inconclusive are left out. Values without a mark were called inactive. The source made the active and inactive calls. Calls follow the shape of the dose curve; as a rule, active = well fitted curve in the direction sought with a large enough effect; inconclusive = small, poorly fitted or top-dose-only effect, or another doubt; inactive = no such curve, though single readings can be large; an effect the other way counts as inactive or inconclusive.

In experiment [1] the target is Cytochrome P450 3A7 (Homo sapiens) (UniProt P24462). Description: Cytochrome P450 family 3 subfamily A member 7 (CYP3A7) small molecule antagonists: luciferase biochemical qHTS assay (AID 1963596). Also: % is scaled to controls: 0 for no effect and ±100 for the full control effect; nearly all actives have a fitted effect of over 40% in size. The method in brief: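 Recombinant CYP3A7 P450-Glo luminescent assay: enzyme-proluciferin substrate mix preincubated with compound 10 min at room temperature, reaction started with NADPH regeneration system for 1 h. Luciferin detected by luminescence; ketoconazole as positive control.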

Experiment [2] is described as follows: Viability qHTS for spleen associated tyrosine kinase inhibitor (SYKi) naive MV4-11 cells (AID 1963823). Also: nearly all actives have a fitted effect of over 40% in size. Also: potency is read from the fitted curve at half-maximal effect. A digest of the protocol:
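qHTS, SYK inhibitor-naive MV4-11; 500 cells/well; 72 hr compound exposure, 37 C; CellTiter-Glo added, 10 min RT; luminescence read.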

Experiment [3] in a line: Viability qHTS for spleen associated tyrosine kinase inhibitor (SYKi) drug resistant MV4-11 cells (AID 1963824). Also: nearly all actives have a fitted effect of over 35% in size. Also: potency is read from the fitted curve at half-maximal effect. The method in brief:
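CellTiter-Glo luminescence, read 10 min after reagent addition, reports viability after a 72 hr compound exposure. Cells are an MV4-11 line made resistant to SYK inhibition, seeded at 500 per well onto compound-containing plates.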

Experiment [4] is described as follows: Quantitative highthroughput screen to assess conditional lethalithy of NOMO1 cells grown in RPMI1640 with dialyzed fetal bovine serum (RPMI+ds) (AID 1963877). Also: nearly all actives have a fitted effect of over 30% in size. Also: potency is read from the fitted curve at half-maximal effect.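 As to Viability: series mostly up to about 46 µM; 100% = DMSO control wells and 0% = empty wells.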 A digest of the protocol: (§1)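 Each medium arm—HPLM with 10% dialyzed FBS, or RPMI1640 with 5 mM glucose and 10% untreated or dialyzed FBS—was screened against an 11-point, 3-fold compound titration for 48 h at 37 °C, with CellTiter-Glo luminescence as endpoint.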

The nature of experiment [5]: Quantitative highthroughput screen to assess conditional lethalithy of P12 Ichikawa cells grown in Human Plasma-Like Medium with dialyzed fetal bovine serum (HPLM+ds) (AID 1963879). Also: nearly all actives have a fitted effect of over 35% in size. Also: potency is read from the fitted curve at half-maximal effect. As to Viability: series mostly up to about 46 µM. The note with it: Potency: viability. The method in brief: as §1
The nature of experiment [6]: Quantitative highthroughput screen to assess conditional lethalithy of P12 Ichikawa cells grown in RPMI1640 with dialyzed fetal bovine serum (RPMI+ds) (AID 1963880). Also: nearly all actives have a fitted effect of over 35% in size. Also: potency is read from the fitted curve at half-maximal effect.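 As to Viability: 100% = DMSO wells and 0% = empty wells on each plate.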 The note with it: Potency: P12-Ichikawa viability. A digest of the protocol: as §1
A short description of experiment [7]: Quantitative highthroughput screen to assess conditional lethalithy of P12 Ichikawa cells grown in RPMI1640 with untreated serum (RPMI+s) (AID 1963881). Also: nearly all actives have a fitted effect of over 35% in size. Also: potency is read from the fitted curve at half-maximal effect.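 As to Viability: series mostly up to about 46 µM; 100% = DMSO wells and 0% = empty wells without cells.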 The note with it: Potency: viability. The method in brief:
as §1

Experiment [8] can be described thus: Quantitative highthroughput screen to assess conditional lethalithy of SEM cells grown in Human Plasma-Like Medium with dialyzed fetal bovine serum (HPLM+ds) (AID 1963882). Also: nearly all actives have a fitted effect of over 35% in size. Also: potency is read from the fitted curve at half-maximal effect. As to Viability: series mostly up to about 46 µM. The method in brief: as §1
Experiment [9] in a line: Quantitative highthroughput screen to assess conditional lethalithy of SEM cells grown in RPMI1640 with unreated serum (RPMI+s) (AID 1963883). Also: nearly all actives have a fitted effect of over 35% in size. Also: potency is read from the fitted curve at half-maximal effect.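 As to Viability: 100% = DMSO wells and 0% = empty wells without cells.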 A digest of the protocol:
as §1

Experiment [10] can be described thus: Quantitative highthroughput screen to assess conditional lethalithy of SEM cells grown in RPMI1640 with dialyzed fetal bovine serum (RPMI+ds) (AID 1963884). Also: nearly all actives have a fitted effect of over 35% in size. Also: potency is read from the fitted curve at half-maximal effect.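 As to Viability: series mostly up to about 46 µM; 100% = DMSO control wells and 0% = empty wells without cells.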 The method in brief:
as §1

Experiment [11] is described as follows: Cellular viability qHTS for adrenocortical cancer (ACC) cell line SW-13 (AID 1963989). Also: nearly all actives have a fitted effect of over 65% in size. Also: potency is read from the fitted curve at half-maximal effect.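 As to activity (max response): cells grown in serum-free medium with ITS supplement; % is scaled to controls: 0 for no effect and ±100 for the full control effect.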 The note with it: SW-13 ACC cells viability, CellTiter-Glo, 48 h; activity (max response): stronger effect = lower value. A digest of the protocol: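 Luminescent ATP read-out (CellTiter-Glo, 20 min at room temperature) measured metabolically competent SW-13 cells after 48 h compound treatment. Final concentrations spanned up to 46 uM; bortezomib served as positive control.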
For orientation: Quantitative high-throughput screening tests each substance at several concentrations.

Experiment [12] in a line: Cellular viability qHTS for adrenocortical cancer (ACC) cell line NCI-H295R (AID 1963990). Also: nearly all actives have a fitted effect of over 60% in size. Also: potency is read from the fitted curve at half-maximal effect. The method in brief:
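IC50 and maximal efficacy derive from four-parameter logistic modelling of titration curves, with reads scaled between DMSO-only wells (0%) and doxorubicin hydrochloride (100% inhibition). Compounds spanned up to 46 uM over 48 h.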

Experiment [13] in a line: Quantitative highthroughput screen to assess conditional lethalithy of NOMO1 cells grown in Human Plasma-Like Medium with dialyzed fetal bovine serum (HPLM+ds) (AID 1963878). Also: nearly all actives have a fitted effect of over 35% in size. Also: potency is read from the fitted curve at half-maximal effect.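 As to Viability: 100% = DMSO wells and 0% = empty wells on each plate.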 A digest of the protocol:
as §1

Sequence of Cytochrome P450 3A7 (Homo sapiens) (P24462 whole entry, looked up): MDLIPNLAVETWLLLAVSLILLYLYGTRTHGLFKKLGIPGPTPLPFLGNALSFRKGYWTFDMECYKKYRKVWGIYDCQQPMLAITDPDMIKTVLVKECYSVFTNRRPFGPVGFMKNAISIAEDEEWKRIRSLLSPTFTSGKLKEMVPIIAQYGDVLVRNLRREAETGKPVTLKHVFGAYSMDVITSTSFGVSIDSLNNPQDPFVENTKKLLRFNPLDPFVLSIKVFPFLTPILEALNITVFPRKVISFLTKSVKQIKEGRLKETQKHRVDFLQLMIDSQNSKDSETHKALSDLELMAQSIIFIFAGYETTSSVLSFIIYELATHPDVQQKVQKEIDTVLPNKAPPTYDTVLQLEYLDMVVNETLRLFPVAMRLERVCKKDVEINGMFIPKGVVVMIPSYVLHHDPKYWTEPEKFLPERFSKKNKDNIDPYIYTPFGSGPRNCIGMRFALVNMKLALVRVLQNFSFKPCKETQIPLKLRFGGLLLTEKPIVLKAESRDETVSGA

For the molecule `CCN1CCCC1CNC(=O)c1cc(S(=O)(=O)CC)c(N)cc1OC` (stereo unspecified), the Potency result in experiment [1], in experiment [2], in experiment [3], in [4], in [5] and in [6] was “inactive” throughout. Besides, the Potency entry in experiment [7], in experiment [8], in experiment [9], in experiment [10] and in [12] was “inactive” in each case. For the same molecule, the activity (max response) in [11] was 7.57% and -4.85%.

Consider `CN(C)c1cc(NC(=O)CNC(C)(C)C)c(O)c2c1C[C@@H]1C[C@H]3[C@H](N(C)C)C(=O)C(C(N)=O)=C(O)[C@@]3(O)C(=O)C1=C2O`, for which the Potency entry in [1], in [2], in experiment [3], in experiment [4], in experiment [13] and in [5] was “inactive” throughout. Besides, the Potency result in experiment [6], in experiment [7], in [8], in experiment [9] and in experiment [10] was “inactive” each time.

For the molecule `Cc1ccc(S(=O)(=O)NC(=O)NN2CC3CCCC3C2)cc1` (stereo unspecified), the Potency entry in experiment [1], in experiment [2], in [3] and in experiment [12] was “inactive” in each case. The Potency in experiment [5] is 5.9 µM (active); in experiment [6], 2.96 µM (active); in [7], 4.18 µM (active); in experiment [8], 5.9 µM (active); in experiment [9] it was 4.18 µM (active); in experiment [10], 2.96 µM (active).

On to `CC(C)(C)NCC(O)c1ccc(O)c(CO)c1` (stereo unspecified), for which the Potency result in experiment [1], in experiment [2], in experiment [3], in [8], in experiment [9] and in experiment [10] was “inactive” each time. The Potency entry in experiment [12] is “inactive”. Also, in [7], the Potency is 4.18 µM (active).

Turning to `CN(C)CCOC(c1ccccc1)c1ccccc1`, the Potency result in experiment [1], in experiment [2], in experiment [3], in [7], in experiment [8] and in experiment [9] was “inactive” throughout. The Potency entry in experiment [10] and in experiment [12] was “inactive” each time. Moreover, the activity (max response) in experiment [11] was 0.185% and 9.44%.

Turning to `Cc1cn([C@@H]2O[C@H](CO)[C@@H](O)[C@H]2F)c(=O)[nH]c1=O`, the Potency result in [1], in experiment [2], in experiment [3], in [5], in experiment [8] and in experiment [9] was “inactive” each time. In addition, the Potency result in experiment [10] and in [12] was “inactive” throughout. In [11], the activity (max response) is 7.23%.

Turning to `COc1cc2c(Nc3ccc(Cl)c(Cl)c3F)ncnc2cc1OCC1C[C@@H]2CN(C)C[C@@H]2C1` (stereo partly specified), in [1], the Potency result is “inactive”. Moreover, the Potency in [2] is 1.86 µM (active); in experiment [3], 2.31 µM (active) and 2.95 µM (active); in experiment [4], 23.4 µM (active); in experiment [13], 13.2 µM (active); in experiment [5], 20.9 µM (active); in experiment [6], 23.4 µM (active). Moreover, the Potency in [8] was 14.8 µM (active); in experiment [9], 20.9 µM (active); in experiment [10], 20.9 µM (active); in experiment [11], 2 µM (active); in experiment [12], 7.94 µM (active) and 8.91 µM (active).
